# KCNH2 3.1 inh: inhibitors of human KCNH2 3.1 potassium channel isoform. U2OS KCNH2 3.1, thallium flux FluxOr; stronger effect = lower value. activity change, % (tested at about 1.8 µM). 340,000 compounds, 0.95% hits. AID 720553;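 active means maximum activity change below -70%; inconclusive means maximum activity change from -70% to -50%; inactive means maximum activity change above -50%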;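 further: thallium influx rate constant from kinetic fluorescence after stimulation buffer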
#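 U2OS cells transduced with KCNH2 3.1 mutant virus (1.77 x 10^8 /mL, 4 h), plated overnight at 37 C, loaded 45 min with FluxOr dye plus Red40 quencher. Thallium flux rate constant from kinetic reads after stimulation buffer, normalised to controls.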
# USP1 inh: inhibitors of human USP1/UAF1 deubiquitinase. Potency, µM (highest dose often 57.1 µM), for the others: top-dose activity change, negative = inhibition, actives largely listed as inhibitors. O94782. recombinant USP1/UAF1, Ub-Rhodamine cleavage fluorescence. 390,000 compounds, 0.23% hits; active means well fitted inhibition curve with a large enough effect; inconclusive means small, poorly fitted or top-dose-only effect; inactive means no such curve, though single readings can be large or run the other way; further: potency means the concentration at half of the fitted maximal effect; nearly all actives have a fitted effect of over 60% in size
# Target sequence (O94782 whole entry, looked up): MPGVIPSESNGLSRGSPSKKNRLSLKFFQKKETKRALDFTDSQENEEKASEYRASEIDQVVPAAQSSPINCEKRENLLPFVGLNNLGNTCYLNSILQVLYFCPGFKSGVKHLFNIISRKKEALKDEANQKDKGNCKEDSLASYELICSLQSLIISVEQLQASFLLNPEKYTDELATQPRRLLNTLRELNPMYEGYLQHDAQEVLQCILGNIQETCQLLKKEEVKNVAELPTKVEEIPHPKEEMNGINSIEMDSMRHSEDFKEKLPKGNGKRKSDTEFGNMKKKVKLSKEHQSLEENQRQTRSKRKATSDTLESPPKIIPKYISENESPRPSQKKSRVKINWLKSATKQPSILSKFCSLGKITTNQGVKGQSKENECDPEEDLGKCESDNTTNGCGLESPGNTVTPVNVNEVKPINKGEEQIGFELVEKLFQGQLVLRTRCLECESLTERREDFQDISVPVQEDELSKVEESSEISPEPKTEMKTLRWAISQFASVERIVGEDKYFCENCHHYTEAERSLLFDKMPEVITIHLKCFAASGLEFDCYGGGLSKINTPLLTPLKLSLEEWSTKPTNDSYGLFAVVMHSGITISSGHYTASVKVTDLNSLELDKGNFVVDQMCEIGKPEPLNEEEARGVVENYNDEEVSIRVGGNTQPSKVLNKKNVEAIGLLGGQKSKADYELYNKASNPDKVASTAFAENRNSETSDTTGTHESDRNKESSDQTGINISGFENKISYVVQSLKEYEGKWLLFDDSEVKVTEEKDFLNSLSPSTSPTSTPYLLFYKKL
#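 1 nM enzyme complex + cpd, 15 min RT; start with Ub-Rho 150nM final; kinetic fluorescence ex 480/em 540, 6 reads q60 s. Buffer 50mM HEPES pH 7.8, 0.5mM EDTA, 0.1 mg/ml BSA, 1mM TCEP, 0.01% Tween-20.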
# FBPA coupling cs: coupling enzyme interference in Giardia aldolase counter-screen. coupling enzyme system counterscreen, AmpLite Red fluorescence. activity change, negative = inhibition, % at 58.2 µM, hits read low. 290,000 compounds, 0.67% hits. AID 2472; in the data active means activity change below about -30%
#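 Final compound at 57.5 uM, incubated 10 min at RT with coupling enzyme reagent (glyceraldehyde-3-phosphate), then 20 min with substrate and AmpLite Red detection. Fluorescence read at 525/598 nm; tests interference with the coupling assay, not aldolase inhibition.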
# Giardia killer: Giardia lamblia killing | Giardia lamblia trophozoite viability | activity change, % at 7.66 µM, hits read low | 340,000 compounds, 0.15% hits; in the data active means activity change below about -80%; inconclusive means between about -30% and that limit;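 further: parasites exposed to compound for two days anaerobically before the ATP read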
#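 Luminescent ATP signal served as the viability read-out, measured 15-30 min after adding ATP detection reagent to trophozoites that had been incubated with compounds for 48 hrs at 37 deg C anaerobically at 100 cells/well.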
# KCNH2 WT inh: inhibitors of human wildtype KCNH2 potassium channel; AID 720551; 340,000 compounds, 0.37% hits; activity change, % at 1.84 µM; Q12809; U2OS, BacMam KCNH2, thallium flux FluxOr; stronger effect = lower value;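 active means maximum activity change below -70%; inconclusive means maximum activity change between -70% and -50%; inactive means maximum activity change above -50%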
#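 U2OS cells were transduced with wild-type KCNH2 virus (2.03 x 10^8 / mL) for 4 h at room temperature, then cultured overnight at 37 C. Thallium flux was read with FluxOr dye. Rate constants were normalized to DMSO controls.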
# Starred values were filed as active, the others as inactive; ? = inconclusive; nt = not tested or not shown; ! = repeats disagree. The list is not random: actives were taken first. Their share in the collection is about 1.7%. On the % scale 0 is the no-effect control and ±100 the full control effect.
SMILES,KCNH2 3.1 inh,USP1 inh,FBPA coupling cs,Giardia killer,KCNH2 WT inh
COc1ccc(-c2ccnc3nc(N4CCOCC4)nn23)cc1,-108*,0%,-4,16,-4
Cc1cccc(NC(=O)Cn2cc(C(=O)C3CCCCC3)c3ccccc32)c1C,nt,-18%,nt,nt,nt
COc1ccccc1N1CSC2=C(C#N)C(c3ccc(SC)cc3)CC(=O)N2C1 (configuration not stated),-1,-7%,-38*,11,8
Cc1ccc(NC(=O)CSCc2cc(=O)c3ccccc3[nH]2)c(C)c1,nt,-4%,nt,nt,nt
CCOC(=O)c1c(S(=O)(=O)NCC(=O)Nc2ccc(F)cc2C)c(C)n(C)c1C,nt,-15%,nt,nt,nt
O=C(Nc1cccc(C(F)(F)F)c1)c1ccc2snnc2c1,nt,-28%,nt,nt,nt
Cc1cccc(NC2=C(NCCO)C(=O)c3ccccc3C2=O)c1,13,32µM*,-35*,-20,3
CCOc1ccc(NC(=O)CN2CCN(CC(=O)Nc3cccc(F)c3)CC2)cc1,-85*,-4%,3,-23,-20
CC(=O)c1ccc(N2CCN(CC(O)COC(c3ccccc3)c3ccccc3C)CC2)cc1 (configuration not stated),-94*,-20%,-2,6,-25
CCCNCC1C(Oc2ccc(Cl)cc2Cl)C(=O)N1c1cccc(C)c1C (configuration not stated),-9,-14%,-1,-5,22
Cn1c(=S)c2[nH]c(SCCC(C)(C)C)nc2n(C)c1=O,-49,4%,nt,33,-115*
O=C1C(O)=C(O)C(=O)c2ccccc21,-9,16µM*,nt,18,2
CCN1CCc2c(sc(NC(=O)Nc3ccc(Cl)c(Cl)c3)c2C(N)=O)C1,-119*,?,-2,-8,-133*
O=C1Cc2ccccc2Sc2c(OCCN3CCCCC3)cccc21,?,-2%,-50*,-5,-11
COc1cc2c(cc1OC)C(C(C(=O)N(CCc1ccc(OC)c(OC)c1OC)CCc1ccc(OC)c(OC)c1OC)c1ccccc1)=NCC2 (configuration not stated),nt,nt,-11,nt,nt
COc1cc(NC(C)CCCN)c2ncccc2c1Oc1ccccc1 (configuration not stated),-3,-23%,-30*,6,2
Nc1ccc(N)c(C(=O)O)c1,7,20µM*,-34*,-18,-3
COc1ccc(-c2nn(-c3ccccc3)cc2CNC[C@H]2O[C@@H](n3cnc(C(N)=O)n3)[C@H](O)[C@@H]2O)cc1,-6,-5%,nt,0,-3
CCC1C/C(=C\c2cc(OC)c(OC)cc2OC)C(=O)/C(=C/c2cc(OC)c(OC)cc2OC)C1 (configuration not stated),15,?,2,11,-8
CCCCCCN1C[C@@H](n2cc(C3CC3)nn2)[C@H](O)C[C@@H]1c1ccc(OC)cc1,-21,-8%,nt,nt,6
Nc1cccc(S(=O)(=O)N2CCOCC2)c1,nt,nt,nt,18,nt
Cc1cc(=O)oc(C)c1C(=O)O,10,6%,3,-11,-16
c1ccc2c(c1)nc(N1CCOCC1)c1c3ccccc3[nH]c21,-12,0%,-45*,-17,-9
CCCc1cc(=O)oc2cc(OCc3ccc(OC)cc3)c(Cl)cc12,-74*,-2%,-2,32,-18
O=C(/C=C(\O)c1ccccc1)c1ccccc1O,nt,nt,5,nt,nt
SMILES,KCNH2 3.1 inh,USP1 inh,FBPA coupling cs,Giardia killer,KCNH2 WT inh
O=[N+]([O-])c1cc(S(=O)(=O)Nc2ccccc2)ccc1-n1nnc2ccccc21,-183*,-10%,0,7,-210*
Cn1c(=O)n(-c2ccc3c(c2)OCO3)c2nc(-c3ccc(Cl)cc3)nc(C(N)=O)c21,nt,-6%,nt,nt,nt
Cc1cc(C)cc(NC(=O)C2CCCN(c3cnccn3)C2)c1 (configuration not stated),nt,-3%,nt,nt,nt
CCOc1ccc(N2CC(c3nc(-c4cc(OC)c(OC)c(OC)c4)no3)CC2=O)cc1 (configuration not stated),nt,-28%,nt,nt,nt
COc1ccc(/C=N/NC(=O)c2ccn[nH]2)cc1CN1CCOCC1,-2,-16%,5,-2,0
CCOC(=O)C1(CCOc2ccccc2)CCN(Cc2cc(OC)ccc2OC)CC1,-88*,-15%,2,-3,-80*
Clc1ccc(Cl)c(OCCCCN2CCCCC2)c1,-158*,-14%,-1,6,-137*
O=S(=O)(c1ccccc1)N1CCN=C1SCc1ccccc1Cl,-3,-18%,-40*,-18,-15
Cc1ccc2c(c1)c1c3n2CCN(C(=O)C2CC2)C3CCC1 (configuration not stated),3,-21%,-36*,-4,-2
CNC(=O)COC(=O)c1cc(F)c(F)cc1Cl,-18,-7%,0,7,-6
O=C1c2ccccc2C(=O)c2c1cccc2N1CCCC1,-11,?,-20,-19,5
COc1cccc(N2C(=O)CC(N3CCN(S(=O)(=O)c4ccccc4[N+](=O)[O-])CC3)C2=O)c1 (configuration not stated),-5,-6%,nt,17,9
CC(=O)N1CCN(C(=S)c2cccc([N+](=O)[O-])c2)CC1,-9,-19%,11,-24,-1
Cc1cc(C)cc(NC(=O)COC(=O)CCCC2=NS(=O)(=O)c3ccccc3N2)c1,1,-7%,0,-5,-110*
Cc1noc(C)c1-c1ccc2ncnc(NCc3ccc4c(c3)OCO4)c2c1,nt,nt,0,nt,nt
Cc1cc(C)cc(NC(=O)C2CCCN(S(=O)(=O)c3cccc4nsnc34)C2)c1 (configuration not stated),nt,-18%,nt,nt,nt
O=C(Nc1cnccn1)c1ccncc1,-84*,-5%,4,-1,0
Nc1ccc2c3c(cccc13)C(=O)N(c1ccccc1)C2=O,-6,?,2,22,-1
CN1CCc2c(sc3c2c(=O)n(-c2ccccc2)c2nnc(SCc4ccc(Cl)cc4)n32)C1,-12,-24%,0,8,-186*
Cc1ccc(N(Cc2cccs2)C(=O)COc2ccccc2[N+](=O)[O-])cc1,nt,-24%,nt,nt,nt
COC(=O)c1cc2occc2n1Cc1ccc(F)cc1Cl,nt,-28%,nt,nt,nt
CCn1ncc(C(=O)Nc2ccccc2C)c1C,-95*,-17%,-1,-6,19
CCN(CC)C(=O)Cn1c(=O)n(Cc2ccc(C(=O)NCc3ccccc3Cl)cc2)c(=O)c2ccccc21,nt,-2%,nt,nt,nt
